TEAD-YAP inh: TEAD-YAP interaction inhibition; AID 1259422; HEK-TIYL cells, TEAD-Gal4/YAP UAS-luciferase luminescence; inhibition, % at 9.12 µM; actives 1.4% (n = 640,000); in the data active = inhibition above about 32%;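 note: 0% = median of test compound wells and 100% = reference inhibitor wells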
FBW7 act: activators of human E3 ligase FBW7. normalized activity (activation), % at 26.1 µM. actives 0.13% (n = 650,000). AlphaScreen FBW7–phospho-cyclin E peptide binding, activator screen. AID 1259310; in the data active = normalized activity above about 1.9%;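 note: purified mutant Fbw7 with reduced substrate affinity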
MITF primary: blocks human microphthalmia-associated transcription factor | O75030 | AlphaScreen MITF homodimerization, bead proximity signal | inhibition, % at 2.6 µM | actives 0.91% (n = 650,000) | AID 1259374; in the data active = inhibition above about 50%;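 note: 0% = vehicle wells with protein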
Target sequence (O75030 whole entry, looked up): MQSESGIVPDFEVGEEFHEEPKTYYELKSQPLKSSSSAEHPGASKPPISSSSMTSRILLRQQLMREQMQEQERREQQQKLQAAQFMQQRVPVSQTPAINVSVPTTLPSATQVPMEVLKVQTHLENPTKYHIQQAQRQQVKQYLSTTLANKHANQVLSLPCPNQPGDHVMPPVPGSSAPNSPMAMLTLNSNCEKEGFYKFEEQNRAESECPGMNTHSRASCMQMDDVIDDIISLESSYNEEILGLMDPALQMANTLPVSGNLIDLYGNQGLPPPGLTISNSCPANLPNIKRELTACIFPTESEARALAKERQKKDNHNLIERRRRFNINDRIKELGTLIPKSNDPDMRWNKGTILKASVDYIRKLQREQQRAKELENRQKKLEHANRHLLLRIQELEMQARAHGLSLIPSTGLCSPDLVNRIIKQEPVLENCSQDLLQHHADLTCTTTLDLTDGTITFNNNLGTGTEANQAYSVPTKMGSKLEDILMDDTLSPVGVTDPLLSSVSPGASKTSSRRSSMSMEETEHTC
GPR151 activ: activators of human GPR151. activation, % at 11.2 µM. AID 1508602. actives 1% (n = 650,000). Q8TDV0. PathHunter beta-arrestin GPR151 cells, luminescence; in the data active = activation above about 4.9%;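 note: 0% = median of compound wells and 100% = cells with positive control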
MITF confirm: human MITF inhibition, confirmation. shares compounds with MITF primary. AlphaScreen MITF homodimerization, biotin/His-MITF beads. inhibition, % at 2.6 µM. actives 16% (n = 4,700). AID 1259372;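 active = inhibition above a cutoff derived from the DMSO control wells, cut at about 28% in these data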;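 note: 0% = MITF dimer wells with DMSO only; inhibitors lower the bead chemiluminescence by keeping MITF from dimerizing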
AS interf DR: optically interferes with AlphaScreen signal in dose response. shares compounds with MITF primary. IC50, µM. AlphaScreen optical interference counterscreen, cell-free. actives 6% (n = 480). AID 1259373; call rule not given here
AS interf ctr: AlphaScreen optical interference, counter-screen | shares compounds with MITF primary | actives 7.6% (n = 4,700) | inhibition, % at 2.6 µM | LysRS AlphaScreen counterscreen, signal interference, triplicate | AID 1259376;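 active = inhibition above a cutoff derived from the DMSO control wells, cut at about 30% in these data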
* marks the source's active call; other numbers are inactive results; x = not tested or not shown. Compounds with a hit are over-represented: about 3.5% of the library has one in this group of screens.

SMILES	TEAD-YAP inh	FBW7 act	MITF primary	GPR151 activ	MITF confirm	AS interf ctr	others
COc1cc(CN2CCN(C3CCCCC3C)CC2)cc(OC)c1OC (centres undefined)	6	0	74*	1	10	9
CCCCOc1ccccc1NC(=O)C(F)(F)F	10	0	8	0	x	x
OCCC1CCCCN1c1ccnc2c(-c3cccc4ccccc34)cnn12 (centres undefined)	-29	0	-33	-1	x	x
O=C(O)C1CCN(C2CCN(Cc3ccccc3)CC2)CC1	1	0	75*	0	12	7
Cc1cc(OCCCCN2CCN(C)CC2)ccc1[N+](=O)[O-]	-7	0	56*	-1	7	3
CCOC(=O)c1c(NC(=O)CN(C)Cc2ccccc2)sc2c1CC(C)(C)NC2(C)C	8	-1	65*	1	0	7
Cc1ccc(SCc2ccc(C(N)=O)cc2)cc1	-29	0	3	0	x	x
Cc1ccc(OCCOCCN2CCN(C)CC2)c(C(C)(C)C)c1	8	0	56*	0	6	17
O=C(Cc1cccs1)N1CCN(c2ccc(-c3ccccn3)nn2)CC1	-11	-1	68*	-1	51*	100*
Cc1ccc(N2C(=O)C3C4CC(=O)C(c5ccccc54)C3C2=O)cc1 (centres undefined)	5	0	-3	1	x	x
CN1CC[C@H](Oc2cc(-c3cn[nH]c3)ccc2NC(=O)OCc2ccccc2)C1	9	1	53*	-1	57*	-5	AS interf DR=>6.5
Cc1ccc(C)c2c1CC(C)(C)NC2=S	0	0	70*	-1	8	15
CCCCN1C(=O)NC2NC(=O)NC21 (centres undefined)	11	-1	94*	0	86*	54*
O=C(N/N=C/c1cccc2cccnc12)c1ccccc1	-14	-2	57*	-1	78*	100*
COc1ccc(OC)c(-n2c(CNC(=O)c3cccs3)nnc2SCC(=O)Nc2cccc(C)c2)c1	11	0	62*	0	-10	-7
O=[N+]([O-])c1nn(-c2cccc(Cl)c2)n(O)c1=NC1CCCCC1	5	-1	56*	-1	15	14
CN1CCN(c2ccnc3c(-c4cccc(Cl)c4)cnn23)CC1	-19	0	-20	1	x	x
O=Cc1ccccc1OCCCOc1ccc(Cl)cc1	-23	0	-1	-1	x	x
CC1=NN(c2ccccc2)C(=O)C1C(c1ccccc1[N+](=O)[O-])C(C#N)C#N (centres undefined)	16	0	52*	1	6	12
Cc1ccc(NC2OC(CO)C(O)C(O)C2O)cc1C (centres undefined)	12	0	1	1	x	x
Oc1ccc(CNc2ccccc2)c2cccnc12	4	-1	73*	0	44*	80*
O=C1CCCC2=C1C(c1cccc([N+](=O)[O-])c1)CC(=O)N2c1ccc(F)cc1F (centres undefined)	-1	0	-11	0	x	x
c1cncc(-c2cc(NCCCn3ccnc3)nc(-c3cccnc3)n2)c1	8	-1	65*	2	29*	39*
CCCCC[C@H](O)/C=C/[C@H]1C=CC(=O)[C@@H]1CCCCCCC(=O)NCCCCCNC(=O)CCCCC1SC[C@@H]2NC(=O)N[C@H]12 (some centres undefined)	x	x	124*	-2	123*	101*
O=C(Nc1nc2n(n1)C(c1ccccc1)C=C(c1ccccc1)N2)c1ccc([N+](=O)[O-])cc1 (centres undefined)	11	0	15	3	x	x
SMILES	TEAD-YAP inh	FBW7 act	MITF primary	GPR151 activ	MITF confirm	AS interf ctr	others
O=C(Nc1ccc(S(=O)(=O)N2CCCC2)cc1)C(=O)NC1CCCc2ccccc21 (centres undefined)	7	0	7	0	x	x
COc1ccccc1N1CCN(C(=O)CS(=O)(=O)Cc2ccccc2)CC1	-3	0	-1	-1	x	x
COc1ccccc1CN1CCN(Cc2ccccc2[N+](=O)[O-])CC1	0	-1	79*	0	6	11
Cc1cc(S(=O)(=O)N2CCN(c3ccc(O)cc3)CC2)c(C)s1	-16	0	4	-1	x	x
c1cn2cc(CSC3CCCC3)nc2s1	-43	0	1	0	x	x
CC(C)CC(N=C1NS(=O)(=O)c2ccccc21)C(=O)O (centres undefined)	-3	0	-10	1	x	x
c1cc(CN2CCN(Cc3ccc4c(c3)OCO4)CC2)co1	-3	0	66*	-1	1	9
CCCc1[nH]nc2c1C(c1ccccc1Cl)C(C#N)=C(N)O2 (centres undefined)	4	0	-1	-1	x	x
CC(C)(C)c1[nH]nc2c1C(c1ccc([N+](=O)[O-])cc1)C(C#N)=C(N)O2 (centres undefined)	3	0	12	0	x	x
Cc1ccc(N(C(C)C(=O)NC2CCCCCC2)S(C)(=O)=O)cc1C (centres undefined)	4	0	5	0	x	x
CCN(CC(=O)Nc1cccc(OC)c1)Cc1cc(=O)oc2cc(NC(C)=O)ccc12	8	0	54*	-1	24	-6
COC(=O)C(=O)Nc1nnc(C2CCCCC2)s1	-4	0	67*	-1	9	13
O=C(O)CNCc1nc2ccccc2[nH]1	-4	-2	81*	-1	76*	100*
Cc1cc2c(NCCC3=CCCCC3)ncnc2s1	25	0	-11	1	x	x
FC(F)(F)c1ccc(Cn2cnc3c(Nc4ccc(N5CCOCC5)cc4)nc(-c4ccc(N5CCOCC5)nc4)nc32)cc1	5	0	18	-2	x	x
CCOc1cc(CN2CCN(Cc3cc(OC)c(OC)c(OC)c3)CC2)ccc1OC	-8	0	71*	2	-17	0
CCn1c(=O)c2cc(C(=O)NC3CC3)sc2c2ccccc21	9	0	-9	1	x	x
O=C(CCCC[C@@H]1SC[C@@H]2NC(=O)N[C@@H]21)NCCCC[C@H](NC(=O)CCN1C(=O)C=CC1=O)C(=O)O	x	x	124*	-2	124*	101*
Brc1ccc(CN2CCN(c3ccccn3)CC2)o1	5	1	52*	-1	6	2
O=C(CSc1nnc(NC(=O)Cc2ccc(F)cc2)s1)Nc1nccs1	4	0	-3	1	x	x
Cc1nn2c(nc(N3CCCCCC3)c3ccccc32)c1C=O	-10	0	62*	2	6	6
Cc1[nH][nH]c(=O)c1C(c1ccccc1OCc1ccc(Br)cc1)c1c(C)[nH][nH]c1=O	-11	-1	66*	0	46*	7
COc1ccc(OC)c(CN(CCCN(C)C)CCCN(C)C)c1	-7	0	59*	0	-11	-6
CC(C)c1ccc(OCCCCN2CCNCC2)cc1	11	0	62*	-2	-2	12
CN(CCc1ccccn1)C(=O)c1cccc(F)c1	-2	0	105*	4	7	9

Assay outcomes from PubChem BioAssay.
